PRMT1 inh – PRMT1 (human) inhibition, primary screen; Q99873; recombinant PRMT1, activity-based probe fluorescence polarization; inhibition, % at 2.79 µM; 1.3% of 370,000 active; AID 652257;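 active means inhibition above about 21% made by adding two undisclosed values, limit read from the data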
LEDGF integ inh – blocks HIV-1 LEDGF/p75-dependent DNA integration. TR-FRET IN-LEDGF/p75 DNA integration, Eu/Cy5. inhibition, % at 3.7 µM. 0.64% of 370,000 active. AID 743269;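 active means inhibition above the screen-wide mean plus 3 SD, cut at about 13% in these data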;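 further: signal is the Cy5 over europium emission ratio at 671 and 618 nm; 0% = plate median of compound wells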
UHRF1 binding – human UHRF1 methylated DNA binding inhibitors | 0.75% of 370,000 active | inhibition, % at 4.4 µM | Q96T88 | UHRF1 binding to methylated oligo, TR-FRET;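 further: UHRF1 SRA domain binding a hemimethylated CpG hairpin DNA probe; 0% = median of test compound wells and 100% = reference inhibitor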
Target sequence (Q96T88 whole entry, looked up, the tested form may be a part): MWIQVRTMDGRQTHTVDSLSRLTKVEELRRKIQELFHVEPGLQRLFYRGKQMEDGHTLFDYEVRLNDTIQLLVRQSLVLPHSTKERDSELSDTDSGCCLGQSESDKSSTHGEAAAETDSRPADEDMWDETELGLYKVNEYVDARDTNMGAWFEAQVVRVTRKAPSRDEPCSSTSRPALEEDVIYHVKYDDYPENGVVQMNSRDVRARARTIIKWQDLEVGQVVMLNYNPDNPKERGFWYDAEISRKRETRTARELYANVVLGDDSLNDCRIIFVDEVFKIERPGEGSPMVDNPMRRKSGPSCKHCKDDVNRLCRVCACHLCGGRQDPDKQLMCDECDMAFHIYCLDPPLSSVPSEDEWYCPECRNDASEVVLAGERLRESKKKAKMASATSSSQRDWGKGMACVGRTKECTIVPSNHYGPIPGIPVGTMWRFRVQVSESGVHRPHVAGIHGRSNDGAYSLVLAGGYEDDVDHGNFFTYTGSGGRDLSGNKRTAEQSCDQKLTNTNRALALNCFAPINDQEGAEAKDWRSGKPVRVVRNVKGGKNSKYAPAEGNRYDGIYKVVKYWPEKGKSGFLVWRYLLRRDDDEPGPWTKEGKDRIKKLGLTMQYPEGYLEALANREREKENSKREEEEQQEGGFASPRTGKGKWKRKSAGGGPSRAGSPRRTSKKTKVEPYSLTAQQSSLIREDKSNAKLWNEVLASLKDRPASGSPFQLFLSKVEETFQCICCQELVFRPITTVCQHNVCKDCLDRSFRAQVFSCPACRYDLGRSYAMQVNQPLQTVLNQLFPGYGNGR
MBD2 inh – blocks human MBD2 binding to methylated DNA; TR-FRET, MBD2 binding to methylated oligonucleotide; inhibition, % at 4.4 µM; AID 686964; Q9UBB5; 0.31% of 370,000 active; in the data active means inhibition above about 13%
UHRF1 DNA bind – counter-screen for MBD2 inhibitors: human UHRF1 methylated DNA binding inhibitors. UHRF1 binding to methylated oligonucleotide, TR-FRET. 25% of 1,000 active. shares compounds with MBD2 inh. inhibition, % at 4.4 µM;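 further: UHRF1 SRA domain binding a labeled hemimethylated CpG hairpin DNA; 0% = vehicle only and 100% = reference inhibitor with vehicle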
MBD2 DBD conf – confirmation of human MBD2-DBD methylated oligonucleotide binding inhibitors; shares compounds with MBD2 inh; TR-FRET MBD2-DBD binding to methylated oligonucleotide; inhibition, % at 4.4 µM; 26% of 1,000 active; AID 720531; in the data active means inhibition above about 14%
* = called active by the depositor; x = not tested or not shown. Rows were chosen to be rich in hits. Some 2.5% of all compounds tested hit in one or more screens of this group. Unless noted, no stated cut-off is given here; in the data, active means inhibition above about 21%; inactive means the rest.

SMILES	PRMT1 inh	LEDGF integ inh	UHRF1 binding	MBD2 inh	UHRF1 DNA bind	MBD2 DBD conf
CCCSc1nc(C)c(-c2csc(C(C#N)=C3CCCC3)n2)cc1C#N	5	2	17	16*	7	6
COc1ccc2cc([C@H](C)C(=O)OCc3cn(CC(=O)c4ccc(O)cc4)nn3)ccc2c1	7	10	18	15*	13	11
O=C(c1ccc(Br)cc1)N1CCCc2ccccc21	-1	6	1	2	x	x
CCCCOc1ccc(C(=O)NC2CCCCN(CC)C2=O)cc1 (configuration not stated)	0	3	-2	-2	x	x
COc1ccc(NC(=O)CSc2ncnc3sc(C)cc23)cc1	1	-1	1	-3	x	x
CCN(CCNC(=O)[C@H]1C=C(OC)C(=O)C[C@H](c2ccccc2)[C@H]1C)C(C)=O	-1	-1	1	-2	x	x
O=C(CCCOc1ccccc1)Nc1nccs1	0	-1	1	2	x	x
Cc1ccc(S(=O)(=O)N2C[C@H]3C(=O)C[C@@H](c4ccccc4)N(S(=O)(=O)c4ccccc4C)[C@H]3C[C@H]2c2ccccc2)cc1	-4	6	2	-3	x	x
Cc1cc(S(=O)(=O)NCC(c2ccccc2)c2ccccc2)ccc1-n1cnnn1	5	4	18	14*	3	4
O=S(=O)(c1cc(C(F)(F)F)ccc1Cl)N1CCN(c2ccccn2)CC1	-5	-1	0	0	x	x
COc1ccc(C(C)C)cc1S(=O)(=O)N1CCC(C(=O)NCC2CCCO2)CC1 (configuration not stated)	8	1	9	8	x	x
COc1cc2c(cc1OC)CN(C(=O)CCOc1ccccc1C)CC2	5	-4	1	14*	3	1
COc1ccc(C)cc1NC(=O)C1CCN(C(=O)c2ccco2)CC1	-3	3	-2	14*	9	3
O=C(COC(=O)Cc1ccc(F)cc1)NCc1ccco1	4	0	4	3	x	x
O=C(O)CC(C(=O)O)C(c1ccccc1)c1ccccc1 (configuration not stated)	5	1	0	-3	x	x
COC(=O)c1ccc(OCc2cc(=O)n3ccsc3n2)cc1	-1	4	-3	13*	11	6
Fc1ccc(N=C2NN=C(c3cc(F)ccc3F)CS2)cc1	7	1	-3	5	x	x
COC(=O)[C@H]1C[C@@]2(n3ccc4ccccc43)c3ccccc3N(S(=O)(=O)c3ccccc3)[C@H]2N1C(=O)CNC1CCCCC1	2	0	2	8	x	x
COc1ccc(Cc2nnc(NC(=O)CS(=O)(=O)c3ccc(C)cc3)s2)cc1OC	3	0	-2	22*	8	1
COC(=O)c1ccc(N2NC(=O)/C(=C/c3cc(OC)c(O)c(OC)c3)C2=O)cc1	10	3	1	-4	x	x
C=C(C)C(=O)Nc1cccc(C2=NOC3(C2)C[C@@H](C(N)=O)N(C(=O)CC(c2ccccc2)c2ccccc2)C3)c1 (some centres not stated)	3	3	63*	26*	60*	42*
Cc1occc1-c1nnc(SC(C)C(=O)Nc2ccccc2F)o1 (configuration not stated)	0	1	-2	-2	x	x
CCSc1nc(O)c(Cc2ccccc2)c(=O)[nH]1	-1	-1	14	13*	4	6
Cn1c(SCC(=O)c2c(N)n(C)c(=O)n(C)c2=O)nnc1-c1ccccc1F	-2	0	2	32*	-3	0
CCc1nnc(NC(=O)CN2CCN(Cc3ccccc3Cl)CC2)s1	5	5	20	17*	8	6
SMILES	PRMT1 inh	LEDGF integ inh	UHRF1 binding	MBD2 inh	UHRF1 DNA bind	MBD2 DBD conf
O=C(CN1CCN(C(=O)CNC(=O)c2ccc(N3CCCC3=O)cc2)CC1)Nc1cccc(F)c1	4	-2	2	12	x	x
O=C1c2ccccc2C(=O)N1c1nccs1	2	-4	-3	5	x	x
COc1ccc(C=O)c(OCc2cn(CC(=O)c3ccc(O)cc3)nn2)c1	4	3	23*	14*	12	8
COc1ccc(N2CC(C(=O)OCC(=O)Nc3cc(C)on3)CC2=O)cc1 (configuration not stated)	3	3	41*	20*	10	2
C[C@@H]1CN([C@H](C)CO)C(=O)CCCn2nncc2CO[C@H]1CN(C)S(=O)(=O)c1ccc(Oc2ccccc2)nc1	1	-1	1	1	x	x
CCOC(=O)C1=C(COC(=O)c2cccnc2Cl)NC(=O)NC1C (configuration not stated)	-2	6	-2	19*	2	3
CC(C)CCn1cnc2c1c(=O)[nH]c(=O)n2Cc1ccccc1	-2	1	-2	90*	5	2
Nc1c(C(=O)N/N=C/c2ccc(Cl)cc2)cnn1-c1ccccc1	1	0	1	5	x	x
O=C(COc1ccc2ccccc2c1Br)Nn1cnnc1	7	5	17	19*	4	2
Cc1ccc(S(=O)(=O)n2cnc3cc([N+](=O)[O-])ccc32)cc1C	-1	3	1	14*	6	4
COC(=O)Cc1nnn2c1[C@H](C)[C@H](c1cccc(OC)c1OC)OCC2	1	11	26*	16*	6	3
CCOC(=O)N1CCN(C(=O)c2ccc(C#CC3(O)CCCCC3)cc2)CC1	4	8	26*	15*	11	1
CCCCN(CC(=O)NC1CC1)S(=O)(=O)c1ccc(OCC)cc1	-2	3	2	2	x	x
CC(Oc1ccccc1Cl)C(=O)/C=C/N(C)C (configuration not stated)	-2	-3	-4	17*	7	3
COc1ccc(C2SCC(=O)N2c2ccc(F)cc2)cc1 (configuration not stated)	3	2	1	1	x	x
CCCCCNC(=O)N[C@H](C(=O)O)C(C)C	2	2	1	16*	8	5
COC(=O)C1=C(N)OC2=C(C(=O)CCC2)C1c1ccc2c(c1)OCO2 (configuration not stated)	-7	6	-1	-3	x	x
CC(C)C(NS(=O)(=O)c1cccc2nsnc12)C(=O)N1CCn2c1nc1ccccc12 (configuration not stated)	-2	-2	0	14*	2	0
O=c1c2ccccc2nnn1CSc1nc2ccccc2[nH]1	-1	-1	-2	-5	x	x
Cc1ccc(OCC(=O)c2c(N)n(C)c(=O)n(C)c2=O)c([N+](=O)[O-])n1	6	12	23*	19*	35*	17*
O=C(c1ccccc1)C1CCN(C(=O)c2ccco2)CC1	-2	0	-1	4	x	x
c1ccc(-c2csc(Nc3cccnc3)n2)nc1	-1	-3	-3	27*	0	2
COc1ccc(OC)c(NC(=O)C2CC(=O)N(c3ccccc3)C2)c1 (configuration not stated)	-1	4	12	15*	11	2
CN(C)c1ccc(C(=O)N2CCCC2)cc1	-3	1	4	5	x	x

Screening data: PubChem BioAssay, The Scripps Research Institute Molecular Screening Center
